Measurements: PubChem BioAssay AID720518 (National Center for Advancing Translational Sciences (NCATS), 2013)
Inconclusive results are not listed. A call without a number means that no potency is given here. The source made the active and inactive calls. Calls follow the shape of the full dose curve.

test: qHTS for Inhibitors of Cell Surface uPA Generation: Wild-type Protective Antigen (WT-PrAg) Counterscreen for Cherry-picked Compounds; settings: cells, WT protective antigen toxicity counterscreen; series mostly up to 115 µM
Potency is read from the fitted curve at half-maximal effect.

SMILES | Potency
Cc1c(C(=O)N(Cc2ccccc2Cl)C2CCS(=O)(=O)C2)oc2ccccc12 (stereo not given) | inactive
Cc1cc2[nH]c(=O)c(=O)[nH]c2cc1S(=O)(=O)NC1CCC(C)CC1 (stereo not given) | inactive
COCC(=O)N1CCC(n2nccc2NC(=O)c2ccccc2OC)CC1 | inactive
C/C=C/C(=O)Nc1cccc(C2=NOC3(C2)C[C@@H](C(N)=O)N(C(=O)c2cc([N+](=O)[O-])cc([N+](=O)[O-])c2C)C3)c1 (stereo not given in full) | inactive
O=C(COc1cccc2ccccc12)NNC(=O)c1cnccn1 | inactive
COC(C[C@H](O)[C@H](C)[C@@H](O)COCc1ccccc1)OC | inactive
OC(COc1ccc(Br)cc1)CN1CCN(c2ccccc2)CC1 (stereo not given) | inactive
Oc1c(N=NC(=S)Nc2ccccc2F)c2ccccc2n1Cc1ccccc1Cl | inactive
COC(=O)[C@]1(Cc2ccccc2)N[C@H](CN(C)C(=O)c2ccccc2)[C@@H]2C(=O)N(Cc3ccccc3)C(=O)[C@@H]21 | inactive
O=C(Nc1cccc(C2=NCCN2)c1)Nc1cccc(C2=NCCN2)c1 | inactive
Cc1oc(-c2ccccc2F)nc1CS(=O)CC(=O)NCc1ccc(F)cc1 (stereo not given) | inactive
COc1ccccc1C(=O)Nc1cccc(C(=O)c2ccccc2)c1 | inactive
COc1cc(/C=N/NC(=O)Cc2csc(C)n2)ccc1OCC(C)C | inactive
COc1cccc(NC(=O)CN(C)C(=O)c2csc3c2CCCC3)c1 | inactive
Cc1ccc(C23CC4CC(CC(C(=O)NN)(C4)C2)C3)cc1 | inactive
COc1cc(OC)cc(C(=O)NC(C(=O)Nc2ccc3c(c2)CCC3)C(C)C)c1 (stereo not given) | inactive
Fc1cccc(Cl)c1CSc1ccc(-c2cccnc2)nn1 | inactive
C=CCn1c(SCc2ccc(C(=O)NCCO)cc2)nc2ccccc2c1=O | inactive
Cc1cc(C)n2c(SCC#N)nnc2n1 | inactive
O=C(CSc1ccc([N+](=O)[O-])cn1)Nc1nccs1 | inactive

SMILES | Potency
Cc1cccc(Nc2ccc(NCc3ccccc3)nn2)c1 | inactive
COC(=O)[C@@]1(Cc2ccc(F)cc2)[C@H]2c3cc(C(=O)N(C)C)n(Cc4c(CO)[nH]cc(C)c4=O)c3C[C@H]2CN1C(=O)c1ccccc1 | inactive
CCC(C)C(NC(=O)c1ccccc1)C(=O)Nc1ccc(S(=O)(=O)Nc2cc(C)nc(C)n2)cc1 (stereo not given) | inactive
COc1ccc(S(=O)(=O)c2c(O)c3ccc(C(=O)Nc4ccccc4)cc3[nH]c2=O)cc1 | inactive
O=C(NC(=S)Nc1c(F)cc(F)cc1Br)c1ccc2c(c1)OCCO2 | inactive
CCCCn1c(SCC(=O)Nc2cc(C(F)(F)F)ccc2Cl)nnc1C(CC)N(C)C (stereo not given) | 58.5 µM (active)
CC(C)NC(=O)NC(=O)CN1C(=O)NC(Cc2c[nH]c3ccccc23)C1=O (stereo not given) | inactive
Cc1oc(-c2ccccc2F)nc1CS(=O)(=O)CC(=O)NC1CCCC(C)C1C (stereo not given) | inactive
O=C(O)CC1(CC(=O)NCc2ccc(Cl)cc2)CCCCC1 | inactive
COC(=O)c1ccc(CN2CCCC(CNC(=O)Cc3ccc(OC)cc3)C2)cc1 (stereo not given) | inactive
COc1ccccc1NC(=O)N1C[C@@H]2C[C@@H](C1)c1cccc(=O)n1C2 | inactive
O=C(NCCCn1ccnc1)C(=O)NCC(c1cccnc1)N1CCN(c2ccc(F)cc2)CC1 (stereo not given) | inactive
Cc1ccc(NC2CCCN(C(=O)Cc3nonc3C)C2)cc1C (stereo not given) | inactive
C=CCOC(=O)C1=C(C)NC(C)=C(C(=O)OCC=C)C1c1cn(-c2ccccc2)nc1-c1ccco1 | inactive
O=C(CN(c1ccccc1F)S(=O)(=O)c1ccccc1)Nc1ccc2c(c1)OCCO2 | inactive
CCN(c1ccccc1)S(=O)(=O)c1ccc(NC(=O)c2ccco2)cc1 | inactive
O=C(c1cc(COc2c(F)cccc2F)on1)N1CCc2ccccc2C1 | inactive
COc1ccc(C(C)=O)cc1CSC(=N)N | inactive
COCCN(CCOC)c1nc(-c2ccc(C)cc2)nc2ccccc12 | inactive
COc1cc(NC(=O)CSc2nnc3ccc(-c4ccncc4)nn23)cc(OC)c1 | inactive
